Measurements as given in PubChem BioAssay (NCI).
This is part of a sample that, as a whole, favours compounds with a hit. Of some 83,000 tested, about 20% had one in any assay.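 Growth was measured after 48 h exposure to one concentration of compound in 96-well plates. Values under 10 count as active.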 Values without a mark were called inactive. Calls of active or inactive are those of the source.

What was measured:
Test in all cases: NCI-60 one-dose screen, 48 h (100 = growth as untreated, 0 = no growth, -100 = all killed)
Conditions in all cases: 10 µM unless noted
[1] = system: T-47D breast
[2] = system: BT-549 breast
[3] = system: MDA-MB-435 melanoma
[4] = system: SW-620 colon
[5] = system: MCF7 breast
[6] = system: HCT-116 colon
[7] = system: HCC-2998 colon
[8] = system: KM12 colon

Row | SMILES | growth [1] | growth [2] | growth [3] | growth [4] | growth [5] | growth [6] | growth [7] | growth [8]
1 | Cn1ccc(=O)c(S(N)(=O)=O)c1 | 93.9% | 82% | 103% | 105% | 111% | 102% | 102% | 103%
2 | Cc1ccc(N2CCN(C(C)C(N)=O)CC2)cc1 (stereo not given) | 102% | 88.9% | 114% | 107% | 106% | 98.3% | 102% | 112%
3 | O=Nc1c(-c2cccc([N+](=O)[O-])c2)nc2ncccn12 | 73% | 73.4% | 99.2% | 18.2% | 70.2% | 51.1% | 93.6% | 89.3%
4 | C=C1c2nc3ccccc3n2C=C(c2ccc(Cl)cc2)N1Cc1ccccc1 | 66% | 142% | 98.1% | 86.9% | 63% | 63% | 89.2% | 86.9%
5 | Cc1ccc(Cc2c(C=O)nc(N)[nH]c2=O)c2ccccc12 | 95.5% | 87.9% | 107% | 103% | 103% | 88.2% | 101% | 102%
6 | C=C[C@@H]1C[C@H](O)Cc2c(C)cc(C)cc2N1 | 103% | 96.4% | 99.3% | 99.9% | 93.1% | 99.9% | 94.2% | 105%
7 | N/C(=N\S(=O)(=O)c1ccccc1)Nc1nc2ccccc2s1 | 75.9% | 95.5% | 101% | 99.6% | 90.6% | 97.5% | 107% | 93%
8 | C=C(C)[C@@H]1C[C@@H]2Cc3cc(F)ccc3N1O2 | 107% | 106% | 104% | 98.6% | 95.6% | 98.2% | 93.9% | 103%
9 | COc1ccc(C2C(C#N)=C(N)Oc3c2ccc2ccccc32)cc1 (stereo not given) | 31% | 61% | -49.8% (active) | 19% | 13.2% | 23.5% | 74.4% | 29%
10 | CCOC(=O)c1c(NS(=O)(=O)c2ccc(C)cc2)sc2c1CCC1(C2)OCCO1 | 81.3% | 93.8% | 101% | 90.7% | 93.2% | 95.9% | 92% | 88.8%
11 | COc1ccc(/C=C/c2c(C(C)=O)c(C)nc3ccccc23)cc1 | 39.5% | 61.6% | 69.1% | 86.8% | 85.8% | 70.8% | 93.3% | 93%
12 | NC1=NC(SCc2ccccc2CCl)c2ncn(Cc3ccccc3CCl)c2N1 (stereo not given) | 35.8% | 56.4% | 30.9% | 2.06% (active) | 25.2% | 7.53% (active) | 79.4% | 48.5%
13 | COC(=O)c1nc(-c2ccccc2)oc1S(=O)(=O)N1CCN(c2cccc(Cl)c2)CC1 | 66.2% | 71% | 69.8% | 61.7% | 39.2% | 54.8% | 98.8% | 95.1%
14 | Cc1[nH]c2ccc(F)cc2c1CCNC(=O)C1CCN(C(=O)c2ccccc2)C1 (stereo not given) | 69.5% [25 µM] | 94.7% [25 µM] | 99.3% [25 µM] | 102% [25 µM] | 90.9% [25 µM] | 99.7% [25 µM] | 106% [25 µM] | 102% [25 µM]
15 | CCOC(=O)c1cn2c3c(cccc3c1=O)C(=O)/C(=C/c1cccc(Cl)c1Cl)C2 | 75.5% | 91.6% | 106% | 102% | 96.2% | 105% | 100% | 108%
